# An excerpt weighted towards active compounds, which were near 19% of everything screened.
# Pf growth 48h: Primary qHTS for delayed death inhibitors of the malarial parasite plastid, 48 hour incubation. P. falciparum luciferase growth in erythrocytes, 48 h. Potency, µM (highest dose often 28.7 µM), for the others: at the top dose activity change, negative = inhibition, hits mostly inhibitors. 5.9% of 310,000 active; note: potency is the fitted concentration of half-maximal effect; % is set by controls: 0 for no effect and ±100 for the full control effect
#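 Here the parasites carry a stable luciferase gene and grow inside erythrocytes in Albumax-based RPMI medium with compound for one erythrocytic cycle. Activity is scored as loss of luminescent signal.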
# SARS PLpro yeast: qHTS of Yeast-based Assay for SARS-CoV PLP; S. cerevisiae expressing SARS-CoV PLpro, growth rescue; Potency, µM (titrated, usually from 32.9 µM), for the others: top-dose activity, positive = growth rescue, usual class: activators; 0.19% of 330,000 active; AID 485353, 2010; calls by dose curve; note: potency is the fitted concentration of half-maximal effect; 0% is about no effect; nearly all actives have a fitted effect of over 55% in size
# Shiga toxin inh: A qHTS for Small Molecule Inhibitors of Shiga Toxin | Vero cells, Shiga toxin protein synthesis inhibition reporter | inhibition, % at 38.7 µM | 9.2% of 290,000 active; in the data active = inhibition mostly above about 28%, no sharp cut-off; inactive = mostly below about 43%; note: 0% is about no effect
# AMA1-RON2 inh: qHTS for Inhibitors of AMA1-RON; Towards Development of Antimalarial Drug Lead: Primary Screen; Potency, µM (top dose mostly 58.2 µM), for the others: top-dose activity change, negative = inhibition, usual class: inhibitors; AlphaScreen AMA1-biotinylated RON2 peptide binding; 0.2% of 360,000 active;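 note: potency is the fitted concentration of half-maximal effect; 0% = vehicle wells and -100% = peptide control; nearly all actives have a fitted effect of over 45% in size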
#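 AMA1 (3D7) with his tag at 25 nM final met compounds first, then biotinylated RON2 peptide at 25 nM; detection used donor plus acceptor beads, 10 µg/mL apiece, read by AlphaScreen after 30 min at room temperature.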
# Pf growth 96h: Primary qHTS for delayed death inhibitors of the malarial parasite plastid, 96 hour incubation. AID 504834, 2011. Potency, µM (highest dose often 28.7 µM), inactives show at the top dose activity change, negative = inhibition, hits mostly inhibitors. 6.9% of 320,000 active. P. falciparum luciferase reporter growth, 96 h; note: potency is the fitted concentration of half-maximal effect; % is set by controls: 0 for no effect and ±100 for the full control effect
#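 Plates of compound plus infected erythrocytes (2% hematocrit, 0.05% parasitemia final) incubate 96 hours, 37 C, 5% CO2. Detection reagent added; reduced luminescence from the parasites' luciferase reporter flags inhibition.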
# Cycloheximide cs: Cycloheximide Counterscreen for Small Molecule Inhibitors of Shiga Toxin | cell reporter, cycloheximide protein synthesis inhibition counterscreen | 12% of 300,000 active | AID 2314, 2010 | max response, %; in the data active = max response mostly above about 13%, no sharp cut-off; inactive = mostly below about 14%; note: read at 38.3 µM for the half of the compounds with a filed dose; 0% is about no effect
# Starred values were filed as active, the others as inactive; i = inactive; ? = inconclusive; · = no result given; [ ] = dose if it differs, or a comment. Unless noted, calls come from the whole dose curve; as a rule, active = well fitted curve in the direction sought with a large enough effect; inconclusive = small, poorly fitted or top-dose-only effect, or another doubt; inactive = no such curve, though single readings can be large; an effect the other way counts as inactive or inconclusive.
SMILES,Pf growth 48h,SARS PLpro yeast,Shiga toxin inh,AMA1-RON2 inh,Pf growth 96h,Cycloheximide cs
Cc1ccc(C)c(C(=O)COc2ncnc3ccccc23)c1,25%,-2%,70*,-12%,10%,28
COc1ccc(C(CNC(=O)COc2cccc(C(F)(F)F)c2)N2CCCC2)cc1 (stereo unspecified),10µM*,3%,·,5%,12µM*,·
COC(=O)C1=NN(c2ccc(Cl)cc2)C2C(=O)N(c3ccccc3OC)C(=O)C12 (stereo unspecified),19%,9%,-13,20%,32%,-1
c1ccc(COc2ccc(CNn3cnnc3)cc2)cc1,51%,-1%,65*,-1%,13%,26*
COc1ccc(-c2cn(Cc3ccc(C(=O)NCc4ccc(C)cc4)cc3)c(C(C)N)n2)cc1 (stereo unspecified),12µM*,0%,·,76%,?,·
CC1CN=C(NC(=O)c2cccc([N+](=O)[O-])c2)S1 (stereo unspecified),145%,12%,26*,-9%,-7%,28*
CCCCN1CN(Cc2ccccc2)CNC1=S,-20%,?,-2,-3%,9.3µM*,-3
COc1ccc(Cl)cc1NC(=O)CSc1nc2ccsc2c(=O)n1CC1CCC(C(=O)O)CC1 (stereo unspecified),?,16%,43,0%,-1%,1
COc1ccc(Br)cc1C1C2C=CCCC2(C)C(=O)N1Cc1ccccc1 (stereo unspecified),·,·,3,·,·,10
O=C(Nc1ccccc1C(=O)Nc1ccccn1)c1ccc([N+](=O)[O-])cc1,5%,1%,11,-4%,?,-3
CC(=O)Nc1ccc(S(=O)(=O)NC2=C(N3CCN(C)CC3)C(=O)c3ccccc3C2=O)cc1,?,-1%,4,9%,?,-2
CCCCn1c(=O)[nH]c(=O)c2c1nc(-c1cc3c(cc1Br)OCO3)n2C,?,0%,-5,5%,?,11
NC(=S)N=Nc1c(O)n(CCCl)c2ccc(Br)cc12,?,0%,-9,23%,?,-3
CCCCC(Nc1ncnc2ccccc12)C(=O)O (stereo unspecified),·,-4%,-10,2%,10%,5
CCCCN(CC)CCCNC(=O)c1cc2cc3ccc(OC)cc3nc2o1,?,-3%,-7,6%,3.7µM*,-1
CN(C)c1ccc(NC(=O)c2cccc([N+](=O)[O-])c2)c2ccccc12,-4%,2%,·,-1%,?,-4
CCOC(=O)N1CCN(C(=O)C2CCN(Cc3ccc(O)c(OCC)c3)CC2)CC1,-13%,0%,-19,-8%,16%,12
O=C(c1ccc(Br)o1)N1CC=C(c2ccccc2)CC1,·,1%,·,?,·,·
CCOc1ccc(C(=O)N/N=C/c2ccccc2[N+](=O)[O-])cc1,292%,5%,102*,-9%,335%,73*
CCSc1nc2ccccc2[nH]1,17%,12%,8,11%,10%,4
COc1ccc(S(=O)(=O)N2CCc3ccccc32)cc1C(=O)N1CCOCC1,?,3%,·,1%,-19%,·
CCOC(=O)c1cc(NC(=O)N(C)C2CCCCC2)c(C)nc1C,9%,0%,4,-5%,26%,0
CCC(=O)Nc1cccc(-c2ccc(N3CCN(C)CC3)nn2)c1,142%,0%,74*,0%,105%,16*
C#CCOCCOCCOCCNc1nc(N2CCOCC2)nc(N2CCN(C(=O)CCCCCCCCCCNC(=O)Cn3cc(CCCCCN)nn3)CC2)n1,3.7µM*,-13%,·,27%,?,·
COc1cc(NS(=O)(=O)c2ccc(N)cc2)nc(OC)n1,-7%,13%,6,2%,0%,-3
SMILES,Pf growth 48h,SARS PLpro yeast,Shiga toxin inh,AMA1-RON2 inh,Pf growth 96h,Cycloheximide cs
CN(C)S(=O)(=O)c1ccc(S(=O)(=O)NCc2ccc3c(c2)OCO3)cc1,2%,1%,6,-20%,0%,-3
Cc1cccc(NC(=O)Nc2ccc(Oc3c(F)c(F)c(F)c(F)c3F)cc2)c1,?,7%,4,6%,7.4µM*,1
CCOC(=O)C1CCN(C(=O)c2ccc3nc(-c4ccc(OC)cc4)c(-c4ccc(OC)cc4)nc3c2)CC1,8.3µM*,-3%,-13,15%,8%,-3
O=c1ccc2ccc(OCc3nnc(-c4ccccc4Br)o3)cc2o1,12%,0%,43*,6%,?,18
O=C(CSc1ccc([N+](=O)[O-])cn1)Nc1nccs1,?,?,5,-2%,?,5
CCCCN1C(=O)C(=O)N(CC(=O)c2cc(C)n(-c3cc(C)on3)c2C)C1=O,10µM*,1%,·,-4%,?,·
Cc1cc(=O)oc(C)c1C(=O)N1CCCc2ccccc21,35%,-5%,5,-20%,54%,2
Cc1cc(C(=O)Cn2ncc(Cl)c(Cl)c2=O)c(C)n1CC(F)(F)F,5%,-43%,22,-11%[11.6 µM],?,24*
CCOc1ccc(NC(=O)CN(C)C(=O)c2cc([N+](=O)[O-])ccc2Sc2ccccc2)cc1OCC,·,·,·,-29%,·,·
COc1ccc(-c2nnc3n2CCCCC3)cc1OC,24%,-2%,-4,0%,23%,-6
CCOc1ccc(-c2n[nH]c(C)c2Oc2ccccc2OC)c(O)c1,4.1µM*,9%,-4,15%,·,-2
Cc1ccc(OCc2nnc(SCC(=O)c3ccccc3)n2-c2ccccc2)cc1,13µM*,-3%,4,0%,-60%,-1
O=C(Nc1ccccc1Cl)c1cc(C2CCCCN2C(=O)CCCc2ccccc2)on1 (stereo unspecified),·,·,·,3%,·,·
COc1ccccc1N(C)S(=O)(=O)c1ccc(C)c(C(=O)N2CCCCCC2)c1,?,-1%,·,14%,?,·
CCN(CC)CCNC(=S)N1CCn2c(nc3ccccc32)C1,?,-9%,-8,11%,?,0
CC[C@@H](C)[C@@H](C(=O)N1CCN(C(=O)OC(C)(C)C)CC1)n1cc(CCCCNC(=O)OC(C)(C)C)nn1,?,-1%,-6,-3%,?,2
Clc1ccccc1N/N=C/c1ccc2c(c1)OCO2,200%,-99%,115*,?,405%,76*
Fc1ccc(CNCc2ccccc2Cl)cc1,3%,0%,24,-21%,20%,14
COc1cc(CNc2ccc(N3CCCCC3)cc2)ccc1OCC(=O)NC(C)(C)C,8%,-8%,40*,?,5.2µM*,13*
COc1ccc2[nH]c(O)c(N=NC(=O)Cc3cccs3)c2c1,5%,-1%,39*,-4%,24%,27*
CC(C)[C@H](NC(=O)CCCn1nnc2ccccc2c1=O)C(=O)O,34%,0%,17,-5%,45%,-2
Cc1cc(NC2CCCCC2)n2c(n1)nc1ccccc12,-19%,1%,18,6%,-19%,1
